Experimental data as given in PubChem BioAssay (NCATS).
Records with an inconclusive call do not appear. Calls of active or inactive are those of the source. The call rests on the fitted dose curve; in most records, active means well fitted curve in the direction sought with a large enough effect; inconclusive means small, poorly fitted or top-dose-only effect, or another doubt; inactive means no such curve, though single readings can be large; an effect the other way counts as inactive or inconclusive.

Experiments:
[1] = tested on: CRL-7250; assay: Cytotoxic Profiling of Annotated Libraries Using Quantitative High-Throughput Screening (AID 1296008); conditions: Five cell lines viability, CellTiter-Glo ATP luminescence, 48-72 h; max response: active compounds read low; further: nearly all actives have a fitted effect of over 60% in size; on max response: on the % scale 0 is the no-effect control and ±100 the full control effect
In short: (§1)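 Compounds were pin-transferred onto cells and incubated 48 or 72 hr at 37 degree Celsius, 95% humidity. CellTiter-Glo was added, plates sat 10 min at room temperature, then ATP-coupled luminescence was imaged as the viability read-out.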

[2] = tested on: HEK293; assay: as above; conditions: Five cell lines viability, CellTiter-Glo ATP luminescence, 48-72 h; max response: active compounds read low
In short: as §1

[3] = tested on: HaCat; assay: as above; conditions: Five cell lines viability, CellTiter-Glo ATP luminescence, 48-72 h; max response: active compounds read low
In short: as §1

[4] = tested on: KB-3-1; assay: as above; conditions: Five cell lines viability, CellTiter-Glo ATP luminescence, 48-72 h; max response: active compounds read low
In short: as §1

[5] = tested on: NIH3T3; assay: as above; conditions: Five cell lines viability, CellTiter-Glo ATP luminescence, 48-72 h; max response: active compounds read low
In short: as §1

[6] = tested on: HACAT; assay: qHTS assay to identify novel small-molecules to repurpose for Merkel cell carcinoma treatment (AID 1296009); conditions: MCC and control cell lines, CellTiter-Glo viability, 72 h; at 44.8 µM (top of the series) unless noted; further: nearly all actives have a fitted effect of over 60% in size
In short: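 qHTS format: cells treated with library compounds in DMSO across 8 (NPC) or 11 (MIPE) concentrations. Readout after 72 hr at 37 degree celsius was CellTiter-Glo luminescence.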

[7] = tested on: C33A; assay: Primary qHTS to identify gynecologic anti-cancer compounds using libraries of approved drugs and bioactive compounds (AID 1345084); conditions: Gynecologic cancer cell panel viability, ATPlite luminescence, 48 h; series mostly up to 57.5 µM; further: on the % scale 0 is the no-effect control and ±100 the full control effect; nearly all actives have a fitted effect of over 55% in size
In short: (§2)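 Cell viability after 48 h drug treatment, ATPlite luminescence readout; five doses.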

[8] = tested on: CAOV3; assay: as above; conditions: Gynecologic cancer cell panel viability, ATPlite luminescence, 48 h; series mostly up to 57.5 µM
In short: as §2

[9] = tested on: CASKI; assay: as above; conditions: Gynecologic cancer cell panel viability, ATPlite luminescence, 48 h; series mostly up to 57.5 µM
In short: as §2

[10] = tested on: Es-2; assay: as above; conditions: Gynecologic cancer cell panel viability, ATPlite luminescence, 48 h; series mostly up to 57.5 µM
In short: as §2

[11] = tested on: HeLa; assay: as above; conditions: Gynecologic cancer cell panel viability, ATPlite luminescence, 48 h; series mostly up to 57.5 µM
In short: as §2

[12] = tested on: Hek293T; assay: as above; conditions: Gynecologic cancer cell panel viability, ATPlite luminescence, 48 h, control line for the selectivity index; series mostly up to 57.5 µM
In short: as §2

[13] = tested on: JEG-3; assay: as above; conditions: Gynecologic cancer cell panel viability, ATPlite luminescence, 48 h; series mostly up to 57.5 µM
In short: as §2

[14] = tested on: OV90; assay: as above; conditions: Gynecologic cancer cell panel viability, ATPlite luminescence, 48 h; series mostly up to 57.5 µM
In short: as §2

[15] = tested on: PA-1; assay: as above; conditions: Gynecologic cancer cell panel viability, ATPlite luminescence, 48 h; series mostly up to 57.5 µM
In short: as §2

CC(=O)O[C@H]1[C@H](OC(=O)C(C)C)[C@]2(C)OC3(CC[C@]2(C)[C@H]2CCC[C@]4(CO4)[C@]12C)COC(=O)C3 (stereo not given in full)
inactive: max response [1] -5.19% | max response [2] -0.769% | outcome [3] | max response [4] 4.61% | max response [5] -0.316% | outcome [6] inactive [at 17.4 µM] | Potency [7] | Potency [8] | outcome [9] | Potency [10] | Potency [11] | Potency [12] | Potency [13] | Potency [14] | Potency [15]

CCC(C)C(=O)O[C@H]1[C@@H](O[C@H]2O[C@H](CO)[C@@H](O)[C@H](O)[C@H]2O)O[C@H](CO)[C@@H](O)[C@@H]1O (stereo not given in full)
inactive: max response [1] -1.24% | max response [2] -6.33% | outcome [3] | max response [4] -0.199% | max response [5] 2.16% | outcome [6] inactive [at 17.4 µM] | Potency [7] | Potency [8] | outcome [9] | Potency [10] | Potency [11] | Potency [12] | Potency [13] | Potency [14] | Potency [15]

OC[C@H]1O[C@@H](OCCc2ccccc2)[C@H](O)[C@@H](O)[C@@H]1O
inactive: max response [1] -3.7% | max response [2] 3.92% | outcome [3] | max response [4] 6.47% | max response [5] 4.48% | outcome [6] | Potency [7] | Potency [8] | outcome [9] | Potency [10] | Potency [11] | Potency [12] | Potency [13] | Potency [14] | Potency [15]

NC1Nc2ccccc2C1(N)CC1NC(=O)C(Cc2ccccc2)NC(=O)C(Cc2ccccc2)NC1=O (stereo not given)
inactive: max response [1] -1.59% | max response [2] -40.7% | outcome [3] | max response [4] 2.51% | max response [5] 1.33% | outcome [6] inactive [at 17.4 µM] | Potency [7] | Potency [8] | outcome [9] | Potency [10] | Potency [11] | Potency [12] | Potency [13] | Potency [14] | Potency [15]

C[C@@H](c1ccccc1)N(C(N)=NC#N)c1cccc2ncccc12
inactive: outcome [1] | max response [2] 0.131% | outcome [3] | outcome [4] | max response [5] 3.53% | outcome [6] | Potency [7] | Potency [8] | outcome [9] | Potency [10] | Potency [11] | Potency [12] | Potency [13] | Potency [14] | Potency [15]

C=C1CC23CC(=O)C4C(CO)(CO)CCCC4(C)C2CCC1C3 (stereo not given)
inactive: outcome [1] | max response [2] 2.8% | outcome [3] | outcome [4] | max response [5] -8.41% | outcome [6] | Potency [7] | Potency [8] | outcome [9] | Potency [10] | Potency [11] | Potency [12] | Potency [13] | Potency [14] | Potency [15]

COC1CC(O[C@H]2CC[C@@]3(C)C(=CC[C@]4(O)C3[C@H](O)[C@@H](O)[C@]3(C)[C@@H]([C@H](C)O)CC[C@@]34O)C2)OC(C)C1OC1CC(OC)C(OC2CC(OC)C(OC3OC(C)C(OC4OC(CO)C(O)C(O)C4O)C(OC)C3O)C(C)O2)C(C)O1 (stereo not given in full)
inactive: max response [1] -21.7% | max response [2] -82.7% | outcome [3] | max response [4] 2.22% | max response [5] -54.6% | outcome [6] inactive [at 9.27 µM] | activity change, negative = cytotoxicity [7] 15.5% [at 11.6 µM] | activity change, negative = cytotoxicity [8] 14.6% [at 11.6 µM] | activity change, negative = cytotoxicity [9] 17.9% [at 11.6 µM] | activity change, negative = cytotoxicity [10] 5.18% [at 11.6 µM] | activity change, negative = cytotoxicity [11] -0.017% [at 11.6 µM] | activity change, negative = cytotoxicity [12] 8.49% [at 11.6 µM] | activity change, negative = cytotoxicity [13] -0.832% [at 11.6 µM] | activity change, negative = cytotoxicity [14] -7.88% [at 11.6 µM] | activity change, negative = cytotoxicity [15] -4.49% [at 11.6 µM]

CC1(C)CC=C(c2cnc3ccccc3c2)c2cc(C(=O)Nc3ccc(C(=O)O)cc3)ccc21
inactive: outcome [1] | max response [2] 2.92% | outcome [3] | outcome [4] | max response [5] -2.18% | outcome [6] | Potency [7] | Potency [8] | outcome [9] | Potency [10] | Potency [11] | Potency [12] | Potency [13] | Potency [14] | Potency [15]

O=C(O)CC1CCC(c2ccc(-c3ccc(Nc4ccc(C(F)(F)F)nc4)cn3)cc2)CC1 (stereo not given)
inactive: max response [1] 3.84% | max response [2] -8.47% | outcome [3] | max response [4] -6.84% | max response [5] 2.56% | outcome [6] | Potency [7] | Potency [8] | outcome [9] | Potency [10] | Potency [11] | Potency [12] | Potency [13] | Potency [14] | Potency [15]

COc1cc(O)cc(C)c1C(=O)OC1C(CO)OC(n2ccc(=O)[nH]c2=O)C1OC(C)=O (stereo not given)
inactive: outcome [1] | max response [2] 2.97% | outcome [3] | max response [4] 8.59% | max response [5] -1.67% | outcome [6] inactive [at 17.4 µM] | Potency [7] | Potency [8] | outcome [9] | Potency [10] | Potency [11] | Potency [12] | Potency [13] | Potency [14] | Potency [15]

O=C(/C=C/c1ccccc1)O[C@@H]1[C@@H](CO)O[C@@](CO)(O[C@H]2O[C@H](CO)[C@@H](O)[C@H](O)[C@H]2O)[C@H]1O
inactive: outcome [1] | max response [2] 0.967% | outcome [3] | max response [4] -2.31% | max response [5] 2.88% | outcome [6] inactive [at 17.4 µM] | Potency [7] | Potency [8] | outcome [9] | Potency [10] | Potency [11] | Potency [12] | Potency [13] | Potency [14] | Potency [15]
